About 2,100 (3.2%) of roughly 65,000 compounds showed an effect of 50% or more. The median lay at about -52%. What follows is part of a selection rich in strong results, with near analogues and random picks from the rest.

The experiment deals with Plasmodium falciparum. The experiment is described as follows: Screen against P. falciparum Asexual Blood Stage (ABS), at 5uM. The experiment is classed as functional, Dd2. Particulars: tested at 5 uM.
With `CC(C)(C)OC(=O)NCCc1csc(N2CCCC2)n1`, the INHIBITION is recorded as -50.6%.

`COCc1ncn2c1CN(C(=O)Nc1cccc(OC)c1)CC2`: the INHIBITION is given as -101%.

With `Cc1nc(-n2nc(-c3cccs3)cc2N)[nH]c(=O)c1C`, the INHIBITION is on record as -26.1%.

For `c1cc(CNCCc2cn3ccccc3n2)c2c(c1)OCCCO2`, the INHIBITION is recorded as -57.2%.

Consider `CN(C)c1cc(C(=O)N2CCCCCC2)ccn1`, for which the INHIBITION is on record as -8.55%.

Turning to `Cc1nnc(SCCCNc2cc(C3CC3)ncn2)s1`, the INHIBITION is -39.6%.

Consider `Cc1n[nH]c(C)c1-c1cc(-c2cccc(O)c2)nc(N)c1C#N`, for which the INHIBITION was -71.8%.

As for `Cc1noc(C)c1CN1CCO[C@H]2CN(Cc3ccc(F)cc3)C[C@H]21`, the INHIBITION was found to be 55.3%.

Consider `Cc1ccc(C(CNCc2cccn2C)N2CCOCC2)s1` (configuration not stated), for which the INHIBITION is given as -38.5%.

As for `Cc1cc(C)c2nc(CN3CC[C@@H](O)C3)cc(O)c2c1`, the INHIBITION turned out to be -6.9%.

As to `CCC(CNC1CCN(C(C)=O)CC1)Oc1cccc(C)c1` (configuration not stated), the INHIBITION is given as 53.2%.

In the case of `CS(=O)(=O)NC[C@]12COC[C@H]1CN(C(=O)C1CC(F)(F)C1)C2`, the INHIBITION is -80.1%.

Take `Fc1ccccc1CC1CCN(Cc2cscn2)CC1`: the INHIBITION was 45%.

As to `c1ccc2c(NC3CCc4ncnn4C3)ncnc2c1` (configuration not stated), the INHIBITION was -38%.

On to `Cc1nccn1CCC1CCCCN1Cc1ccc(O)cc1Cl` (configuration not stated), for which the INHIBITION was 24.6%.

Take `CSCCCNC(=O)C(c1ccccc1C)N(C)C` (configuration not stated): the INHIBITION is on record as -35.8%.

With `COCCNC(=O)c1cc(C(C)C)nc(N2CCCCC2)n1`, the INHIBITION is given as -39.9%.

As for `Cc1cc(NC(=O)NCc2ccncc2)ccc1OC(C)C`, the INHIBITION is -62%.

On to `CN(C)C(=O)CN1CCC(c2cncc(-c3cccc(Cl)c3)n2)CC1`, for which the INHIBITION was -53.1%.

Regarding `COc1c(CNCC(O)c2cccc(F)c2)c(C)nn1C` (configuration not stated), the INHIBITION is reported as -92.7%.

For `COc1cccnc1-c1ccc(F)c2c1OC(CN)C2` (configuration not stated), the INHIBITION is listed as 59.3%.

For the compound `CN1CCCC(CCCc2cccnc2)(C(N)=O)C1` (configuration not stated), the INHIBITION was -103%.

For `CCCc1ccc2oc(C(=O)N3CCCN(C)CC3)c(C)c2c1`, the INHIBITION is listed as -22.2%.

Turning to `CCCC1CCCN(Cc2csc(-c3cnn(C)c3)n2)CC1` (configuration not stated), the INHIBITION came out at 54.1%.

Consider `Cc1occc1C(=O)N1CCC2(CCC2NC(=O)c2ccn(C)c2)CC1` (configuration not stated), for which the INHIBITION is reported as -23.1%.

Consider `Cc1ncc(CN2CCOCC2)c2cc(C(=O)c3ccc(Br)cc3)oc12`, for which the INHIBITION is on record as -2.54%.

For the compound `CCCn1ccnc1CN1CCCC(O)(CN(C)C)CC1` (configuration not stated), the INHIBITION is -44.8%.

In the case of `CCNC(=O)CCC(=O)NC(Cc1ccccc1)c1sccc1C` (configuration not stated), the INHIBITION is given as -32.2%.

Turning to `COc1c(CNC2CCOc3c(Cl)cccc32)c(C(C)C)nn1C` (configuration not stated), the INHIBITION is recorded as -60.2%.

For the compound `N#CCCNC(=O)CN1CC(n2cccn2)C1`, the INHIBITION is listed as -21.3%.

On to `CN1CCN(S(=O)(=O)c2cccnc2)c2cnccc21`, for which the INHIBITION was -111%.

Turning to `CC(NC(=O)NCCCn1cncn1)c1ccc(F)cc1` (configuration not stated), the INHIBITION is reported as 20.8%.

For the compound `O=C1NCCCC[C@@H]1NC(=O)C1(N2CCCCC2)Cc2ccccc2C1`, the INHIBITION is on record as -107%.

For the compound `CCN(CC)CC1CN(CCc2ccccc2)Cc2nccn2C1` (configuration not stated), the INHIBITION is 58.7%.

In the case of `Brc1ccc(-c2nnc(CN(Cc3cccs3)CC3CCCO3)o2)s1` (configuration not stated), the INHIBITION is listed as -45.2%.

In the case of `N#CCCN(C(=O)CN1CCCC1c1cccs1)c1ccccc1F` (configuration not stated), the INHIBITION was 40%.

On to `COCCN1CCCC1c1cccc2c1OCCO2` (configuration not stated), for which the INHIBITION is reported as -0.537%.

With `CC(C1CCN(Cc2ccc(N(C)C)nc2)CC1)N1CCOCC1` (configuration not stated), the INHIBITION amounted to -5.43%.

For the compound `COCCN1C[C@@H]2[C@@H](OC)CCN(Cc3ccsc3)[C@@H]2C1`, the INHIBITION is given as 66.7%.

Turning to `CC(C)CNC(=O)[C@H]1C[C@H]2CN(C(=O)Nc3ccc(F)cc3)C[C@@H]1O2`, the INHIBITION worked out at -5.8%.

For the compound `Cc1cnccc1NCCNC1CCSCC1`, the INHIBITION is -40.9%.

Turning to `c1cnc2c(c1)cc([C@H]1CCCO1)n2CCN1CCCCC1`, the INHIBITION was found to be 25.8%.

With `Cc1ccc(-c2noc(CN3CCn4c(nnc4C4CC4)C3)n2)cc1`, the INHIBITION is -44.9%.

As for `COCCN1CCC(CNC(=O)C2(c3ccccc3)CCC2)C1` (configuration not stated), the INHIBITION is reported as -0.505%.

As to `Cc1noc(-c2ccnc(Oc3ccc(CN4CCCC4)cc3C)c2)n1`, the INHIBITION was 53.3%.

As to `CC(C)n1c(=O)c2sccc2n(CC(=O)Nc2ccccc2)c1=O`, the INHIBITION is given as -27.6%.

As to `CN1CCCc2cc(-c3cncn3CCNC3CCS(=O)(=O)C3)ccc21` (configuration not stated), the INHIBITION is reported as -79.3%.

On to `CCOc1c(CNCCCn2ccnc2)cc(Cl)cc1OC`, for which the INHIBITION amounted to 66.5%.

In the case of `CCN(C1CCN(Cc2ncc(C(C)(C)C)o2)CC1)S(C)(=O)=O`, the INHIBITION worked out at -26.2%.

Turning to `COc1ccccc1-c1ncc(CN2C[C@H](O)[C@@H](N3CCCC3)C2)s1`, the INHIBITION was 16.5%.

`Cc1ccc(C(C)NC(=O)N2CCCN(CC(F)F)CC2)s1` (configuration not stated): the INHIBITION is recorded as -73.5%.

As for `CC(C)N[C@@H]1CC[C@@H]1NC(=O)c1ccccc1OC(F)(F)C(F)F`, the INHIBITION turned out to be 54.4%.

Source of the values: ChEMBL document CHEMBL4513216, “Probing the Open Global Health Chemical Diversity Library for Multistage-Active Starting Points for Next-Generation Antimalarials” (ACS Infect Dis, 2020).
